# Source: PubChem
# KLK7 zymogen act – activators of human kallikrein-7 zymogen; P49862; purified proKLK7, EDANS-DABCYL substrate fluorescence; 100% is mature enzyme control, 0% vehicle; activation, % at 7 µM; actives 0.9% (n = 370,000);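 active = activation above the mean of all tested compounds plus 3 SD, computed per campaign excluding outliers beyond control limits, cut at about 13% in these data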
# PLC-gamma1 inh – PLC-gamma1 (human) inhibition, primary screen; purified PLC-gamma1, fluorogenic substrate, fluorescence; P19174; actives 0.84% (n = 370,000); inhibition, % at 12.2 µM; AID 720700; in the data active = inhibition above about 9.5%
# ADAM17 inh – inhibits human ADAM17; actives 0.83% (n = 370,000); inhibition, % at 6.95 µM; recombinant ADAM17, EDANS/DABCYL FRET peptide cleavage;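 active = inhibition above the mean of compounds lying between control limits plus 3 SD, set per campaign, cut at about 8.5% in these data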;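 note: 0% = DMSO-only wells as the low control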
# HGIII-sPLA2 inh – Blocks human group III sPLA2 activity; QFRET BODIPY PC-A2 liposome hydrolysis, fluorescence; inhibition, % at 12.2 µM; actives 0.56% (n = 370,000); AID 743126;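 active = inhibition above mean plus 3 SD of compounds lying within the high and low control bounds, cut at about 19% in these data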;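 note: 0% = median of test compound wells and 100% = no enzyme DMSO wells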
# Target sequence (Q9NZ20 whole entry, looked up): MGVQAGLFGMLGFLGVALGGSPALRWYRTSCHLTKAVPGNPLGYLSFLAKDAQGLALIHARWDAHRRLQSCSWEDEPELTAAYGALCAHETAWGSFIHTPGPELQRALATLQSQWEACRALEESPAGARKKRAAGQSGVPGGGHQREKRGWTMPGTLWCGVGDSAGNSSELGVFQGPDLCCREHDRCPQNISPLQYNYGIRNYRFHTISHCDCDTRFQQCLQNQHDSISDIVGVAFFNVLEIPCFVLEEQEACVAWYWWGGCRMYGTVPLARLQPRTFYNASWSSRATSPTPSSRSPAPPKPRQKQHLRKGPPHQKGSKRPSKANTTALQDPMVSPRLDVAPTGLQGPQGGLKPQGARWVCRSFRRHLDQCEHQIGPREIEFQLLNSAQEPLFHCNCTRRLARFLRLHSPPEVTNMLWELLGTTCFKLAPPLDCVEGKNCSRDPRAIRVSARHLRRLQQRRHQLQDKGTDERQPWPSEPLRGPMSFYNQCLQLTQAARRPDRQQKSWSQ
# ADAM10 inh – inhibits human ADAM10; recombinant ADAM10, EDANS/DABCYL FRET peptide cleavage, 3 h; inhibition, % at 7 µM; actives 0.62% (n = 370,000);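 active = inhibition above a per-campaign cutoff equal to the mean of compounds falling between control-based bounds plus 3 SD, cut at about 20% in these data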;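 note: 0% = DMSO wells while the 100% control is not disclosed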
# PLCb3 inh – inhibitors of human phospholipase C beta3 | Q01970 | Purified PLC-beta3, fluorogenic substrate, fluorescence | inhibition, % at 12.2 µM | actives 0.18% (n = 370,000); in the data active = inhibition above about 11%;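 note: 0% = median of compound wells on plate and 100% = full blocker control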
# hGIII sPLA2 conf – human GIII-sPLA2 inhibition, confirmation; shares compounds with HGIII-sPLA2 inh; recombinant hGIII-sPLA2, BODIPY PC-A2 QFRET fluorescence; inhibition, % at 12.2 µM; actives 34% (n = 2,000); AID 743280;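 active = mean inhibition across triplicates above the hit cutoff set in the earlier primary screen, cut at about 19% in these data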;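 note: 0% = enzyme with DMSO and 100% = DMSO wells lacking enzyme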
# BODIPY interf – counter-screen for HGIII-sPLA2 inhibitors: 535nm fluorescence interference. shares compounds with HGIII-sPLA2 inh. BODIPY FL product fluorescence interference, QFRET. inhibition, % at 12.2 µM. actives 8.5% (n = 2,000). AID 743282;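 active = average inhibition above the solvent-only control mean plus 3 SD, cut at about 6% in these data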;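 note: 0% = DMSO with substrate plus product and 100% = DMSO with substrate alone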
# 535nm interf DR – 535nm optical interference dose response, HGIII-sPLA2 counter-screen. shares compounds with HGIII-sPLA2 inh. BODIPY FL product fluorescence interference, cell-free. IC50, µM. 240 tested, under 10 active;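 active = IC50 at or below 10 µM; inactive = IC50 above 10 µM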
# Starred values were filed as active, the others as inactive; i = inactive; x = not tested or not shown. Most compounds without a hit are left out; they make up all but 3.4% or so of the library.
SMILES,KLK7 zymogen act,PLC-gamma1 inh,ADAM17 inh,HGIII-sPLA2 inh,ADAM10 inh,PLCb3 inh,hGIII sPLA2 conf,BODIPY interf,others
N=C(N)SCc1nc2ccccn2c1Br,0,2,-3,30*,-6,3,5,-4,
Cc1cc(NC(=O)COC(=O)C2CC2)ccc1Br,0,-2,0,-1,5,-3,x,x,
O=C(Nc1ccc(Cl)cc1)N[C@@H]1c2c(ccc3ccccc23)OC[C@@H]1CO,-1,0,0,-53,6,1,x,x,
C=CCCC1CN(Cc2ccc(OC)cc2)S(=O)(=O)c2c(NCc3cc(OC)c(OC)c(OC)c3)cccc2O1 (centres undefined),-5,-1,-2,-12,-5,-3,x,x,
CC(C)CNC(=O)COc1ccc2c3c(c(=O)oc2c1)CCC3,0,5,-28,21*,-66,-2,-2,-5,
O=C(NNC(=S)NC(=O)c1ccccc1)c1cccc([N+](=O)[O-])c1,0,1,-3,25*,7,-2,25*,-1,
Cc1cc2oc(=O)cc(CN3CCCC3)c2cc1Cl,-2,-11,-6,-2,-36,-37,x,x,
CCN(CC)C(=O)CC[C@@H]1CC[C@]2(CCCN(C(=O)C3CCCCC3)C2)O1,0,1,3,2,3,3,x,x,
CC(C)(C)C1=CC(CC(N)=O)(C(C)(C)C)OC1=O (centres undefined),1,0,-1,-3,-1,1,x,x,
N#Cc1ccccc1Cn1c(=O)n(CCCC(=O)NCc2ccc3c(c2)OCO3)c(=O)c2ccccc21,-1,-3,-5,21*,-15,-3,-2,-10,
N#Cc1c(-c2cccs2)cc(C2CC2)nc1SCC(N)=O,-1,-1,-4,35*,-9,-5,12,-2,
O=c1cc(-c2ccccc2)cc(-c2ccccc2)n1O,0,-3,-3,21*,-3,-3,12,-10,
CC(=O)NC(=S)Nc1ccc(NC(=S)NC(=O)/C=C/c2ccco2)cc1,0,0,7,2,0,1,x,x,
CCCOc1ccc(Br)cc1CSC(=N)N,0,0,0,35*,-6,0,18,-15,
CCCCc1cc(=O)oc2cc(C)cc(OC(C)C(=O)NCc3ccccn3)c12 (centres undefined),-6,-61,-44,5,-169,-67,x,x,
CN(C)S(=O)(=O)c1ccc(NC(=O)CSc2nc3ccccc3n2-c2ccccc2)cc1,0,1,5,-22,14,-4,x,x,
COC(=O)C1=C(C)N(Cc2ccccc2C(F)(F)F)C(=NCc2ccc(C(F)(F)F)cc2)NC1c1cccc(Cl)c1 (centres undefined),0,6,1,-7,-8,6,x,x,
CCOC(=O)C1=C(C)NC(=O)NC1c1ccc(N(CC)CC)cc1 (centres undefined),0,-2,5,20*,12,-2,7,-5,
COc1ccc(-c2cc3ccccc3n2CC(O)CN2CCCCC2)cc1 (centres undefined),-1,-21,-1,-10,-3,-40,x,x,
Cc1ccc(-c2cccc(CN3CCN(C4CCN(C(C)C)CC4)C(CCO)C3)c2)o1 (centres undefined),0,-1,-2,-4,-2,-3,x,x,
Cc1nn(C)c(-c2n[nH]c(=S)n2Cc2ccco2)c1Cl,0,-5,-4,20*,1,-4,22*,-1,
CN1CCN(S(=O)(=O)c2ccc(Br)c3ccccc23)CC1,1,3,-4,-14,10,-3,x,x,
N=C1C=CC(=C(c2ccc(N)cc2)c2ccc(N)cc2)C=C1,0,-11,-7,21*,-9,-20,17,-1,
Cc1c(C(=O)NCc2cccc(C(F)(F)F)c2)sc(=O)n1Cc1ccc(S(=O)(=O)N(C)C)cc1,0,1,4,-17,10,-3,x,x,
